Measurements: PMC8384837, “Expanding the binding specificity for RNA recognition by a PUF domain”

Legend:
Assay in all cases: yeast three-hybrid, YBZ-1, SC-Leu-His + 0.5 mM 3-AT, 4 days
Conditions in all cases: tags: N-Gal4 AD-HA kept; label: inside an RPR1-promoter hybrid RNA with tandem MS2 sites; ssRNA
PUM1 PUF domain R6-VWA = target: T1, PUM1 PUF domain R6-VWA (Homo sapiens, UniProt Q14671 828-1176, N1043V;Y1044W;Q1047A)
T1 sequence: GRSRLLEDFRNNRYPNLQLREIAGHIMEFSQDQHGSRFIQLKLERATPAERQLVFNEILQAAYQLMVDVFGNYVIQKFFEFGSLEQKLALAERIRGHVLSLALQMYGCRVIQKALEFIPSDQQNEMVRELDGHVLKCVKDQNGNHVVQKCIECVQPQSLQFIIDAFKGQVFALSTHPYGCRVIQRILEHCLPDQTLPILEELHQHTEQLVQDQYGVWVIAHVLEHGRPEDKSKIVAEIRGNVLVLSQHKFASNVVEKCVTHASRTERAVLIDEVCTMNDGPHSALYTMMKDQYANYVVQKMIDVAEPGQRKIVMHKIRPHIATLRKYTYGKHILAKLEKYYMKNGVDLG
Procedure, shortened: (§1)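 The interaction score is the log change in how often each variant appears, from input to selection. Frequencies came from PCR-amplified, Illumina-sequenced repeat regions of Pumilio-1 PUF domain libraries grown in strain YBZ-1 (LexA–MS2 coat fusion, HIS3 reporter) alongside matching RNA elements. Input plates were SC-Leu and selection plates were SC-Leu-His + 0.5 mM 3-AT, each for four days, and the log2 calculation used a pseudocount of 1 where a variant was absent.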

PUM1 PUF domain R3-MRS = PUM1 PUF domain R3-MRS (Homo sapiens, UniProt Q14671 828-1176, C935M;Q939S)
Procedure, shortened: as §1

PUM1 PUF domain R3-RPG = PUM1 PUF domain R3-RPG (Homo sapiens, UniProt Q14671 828-1176, C935R;R936P;Q939G)
Procedure, shortened: as §1

PUM1 PUF domain R3-MWG = PUM1 PUF domain R3-MWG (Homo sapiens, UniProt Q14671 828-1176, C935M;R936W;Q939G)
Procedure, shortened: as §1

PUM1 PUF domain R3-FSS = PUM1 PUF domain R3-FSS (Homo sapiens, UniProt Q14671 828-1176, C935F;R936S;Q939S)
Procedure, shortened: as §1

PUM1 PUF domain R1-YWR = PUM1 PUF domain R1-YWR (Homo sapiens, UniProt Q14671 828-1176, S863Y;R864W;Q867R)
Procedure, shortened: as §1

PUM1 PUF domain R1-RGI = PUM1 PUF domain R1-RGI (Homo sapiens, UniProt Q14671 828-1176, S863R;R864G;Q867I)
Procedure, shortened: as §1

PUM1 PUF domain R4-GNR = PUM1 PUF domain R4-GNR (Homo sapiens, UniProt Q14671 828-1176, N971G;H972N;Q975R)
Procedure, shortened: as §1

PUM1 PUF domain R5-RRP = PUM1 PUF domain R5-RRP (Homo sapiens, UniProt Q14671 828-1176, C1007R;Q1011P)
Procedure, shortened: as §1

PUM1 PUF domain R5-KGL = PUM1 PUF domain R5-KGL (Homo sapiens, UniProt Q14671 828-1176, C1007K;R1008G;Q1011L)
Procedure, shortened: as §1

PUM1 PUF domain R5-RRP, sequence (Q14671 828-1176 C1007R/Q1011P): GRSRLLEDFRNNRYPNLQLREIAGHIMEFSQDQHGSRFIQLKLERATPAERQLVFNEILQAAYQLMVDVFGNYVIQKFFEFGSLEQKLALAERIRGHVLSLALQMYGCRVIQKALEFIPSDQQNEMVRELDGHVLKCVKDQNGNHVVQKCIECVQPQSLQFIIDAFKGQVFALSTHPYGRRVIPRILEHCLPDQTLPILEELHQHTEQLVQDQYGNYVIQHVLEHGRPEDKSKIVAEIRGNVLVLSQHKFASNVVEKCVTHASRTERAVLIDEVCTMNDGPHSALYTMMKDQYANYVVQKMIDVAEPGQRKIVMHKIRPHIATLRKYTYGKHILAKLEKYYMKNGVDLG

For “GGCUAGAACUAGUGGAUCCCCCGGCGCCCGGCGGCUCGAGCCCGGGUAAGUGAAAAUAGUCUGCAUGCCGCCGGGCGCCAUGCCUGCAGGUCGACUCUAGAAAACAUG”, the binding signal (PUM1 PUF domain R6-VWA) was 6 log2 enrichment (interaction score).
“GGCUAGAACUAGUGGAUCCCCCGGCGCCCGGCGGCUCGAGCCCGGGUAAGUGUAAUUAGUCUGCAUGCCGCCGGGCGCCAUGCCUGCAGGUCGACUCUAGAAAACAUG” was tested, and the binding signal (PUM1 PUF domain R3-MRS) was 2.96 log2 enrichment (interaction score), the binding signal (PUM1 PUF domain R3-RPG) was 4.38 log2 enrichment (interaction score) and the binding signal (PUM1 PUF domain R3-MWG) was 3.86 log2 enrichment (interaction score).
“GGCUAGAACUAGUGGAUCCCCCGGCGCCCGGCGGCUCGAGCCCGGGUAAGUGUAAGUAGUCUGCAUGCCGCCGGGCGCCAUGCCUGCAGGUCGACUCUAGAAAACAUG” was tested, and the binding signal (PUM1 PUF domain R3-MRS) was 4.95 log2 enrichment (interaction score) and the binding signal (PUM1 PUF domain R3-FSS) was 2.46 log2 enrichment (interaction score).
“GGCUAGAACUAGUGGAUCCCCCGGCGCCCGGCGGCUCGAGCCCGGGUAAGUGUAAAUUGUCUGCAUGCCGCCGGGCGCCAUGCCUGCAGGUCGACUCUAGAAAACAUG” was tested, and the binding signal (PUM1 PUF domain R1-YWR) was 4.46 log2 enrichment (interaction score) and the binding signal (PUM1 PUF domain R1-RGI) was 1.53 log2 enrichment (interaction score).
For “GGCUAGAACUAGUGGAUCCCCCGGCGCCCGGCGGCUCGAGCCCGGGUAAGUGUACAUAGUCUGCAUGCCGCCGGGCGCCAUGCCUGCAGGUCGACUCUAGAAAACAUG”, the binding signal (PUM1 PUF domain R4-GNR) was 1.04 log2 enrichment (interaction score).
With “GGCUAGAACUAGUGGAUCCCCCGGCGCCCGGCGGCUCGAGCCCGGGUAAGUGUAUAUAGUCUGCAUGCCGCCGGGCGCCAUGCCUGCAGGUCGACUCUAGAAAACAUG” the binding signal (PUM1 PUF domain R4-GNR) was 3.44 log2 enrichment (interaction score).
With “GGCUAGAACUAGUGGAUCCCCCGGCGCCCGGCGGCUCGAGCCCGGGUAAGUGUCAAUAGUCUGCAUGCCGCCGGGCGCCAUGCCUGCAGGUCGACUCUAGAAAACAUG” the binding signal (PUM1 PUF domain R5-RRP) was 5.07 log2 enrichment (interaction score) and the binding signal (PUM1 PUF domain R5-KGL) was 3.86 log2 enrichment (interaction score).
